# ELG1 genotox – genotoxicity induction in ELG1-luciferase HEK293T cells. HEK293T ELG1-luciferase reporter, luminescence, 16 h. Potency, µM (titrated, usually from 46 µM), most hits filed as activators. 330,000 compounds, 1.3% hits; further: nearly all actives have a fitted effect of over 60% in size
#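 16 hr compound incubation (37 °C, 5% CO2) of HEK293T cells carrying luciferase-tagged ELG1; luciferase then measured by ONE-Glo luminescence after 30 min at RT.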
# Rab9 promoter act – Rab9 promoter activation | Potency, µM (titrated, usually from 9.22 µM), hits mostly activators | 320,000 compounds, 2.8% hits | Huh7 Rab9 promoter-luciferase reporter, luminescence, 24 h | AID 485297; further: nearly all actives have a fitted effect of over 60% in size
#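 Measured in stably transfected Huh7 cells bearing a Rab9 promoter–luciferase construct: 24 h compound treatment at 37 °C, followed by luminescence detection.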
# NPC1 promoter act – activators of NPC1 promoter; Huh7 NPC1 promoter luciferase reporter, 24 h; Potency, µM (top dose mostly 9.22 µM), actives largely listed as activators; 320,000 compounds, 2.4% hits; AID 485313; further: nearly all actives have a fitted effect of over 60% in size
#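 Quantitative HTS used a cell-based reporter: Huh7 cells stably bearing the NPC1 promoter upstream of luciferase were treated with compounds for 24 h, and promoter activation was read as luminescence.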
# FLuc counter – firefly luciferase modulation, counter-screen for miR-21 project; Potency, µM (top dose mostly 57.5 µM), hits mostly inhibitors; AID 588342; P08659; 360,000 compounds, 6.9% hits; purified FLuc, Km substrates, luminescence inhibition; further: nearly all actives have a fitted effect of over 55% in size
# Target sequence (P08659 whole entry, looked up): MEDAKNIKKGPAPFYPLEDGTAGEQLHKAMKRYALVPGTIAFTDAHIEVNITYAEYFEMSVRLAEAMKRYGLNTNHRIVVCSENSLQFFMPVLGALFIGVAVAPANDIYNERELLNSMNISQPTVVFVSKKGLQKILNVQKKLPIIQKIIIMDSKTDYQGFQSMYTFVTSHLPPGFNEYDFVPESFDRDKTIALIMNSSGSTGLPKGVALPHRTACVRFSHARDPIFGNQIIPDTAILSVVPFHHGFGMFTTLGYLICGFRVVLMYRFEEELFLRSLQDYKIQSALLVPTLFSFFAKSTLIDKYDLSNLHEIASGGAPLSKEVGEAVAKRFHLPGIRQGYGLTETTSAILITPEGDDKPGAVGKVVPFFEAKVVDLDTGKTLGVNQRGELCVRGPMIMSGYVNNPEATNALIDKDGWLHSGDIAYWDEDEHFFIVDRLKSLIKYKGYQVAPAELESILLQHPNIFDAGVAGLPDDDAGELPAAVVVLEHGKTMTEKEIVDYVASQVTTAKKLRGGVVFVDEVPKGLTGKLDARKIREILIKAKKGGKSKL
#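 Biochemical qHTS of compounds, final roughly 60 µM downward over six points, against 10 nM purified firefly luciferase using Km concentrations of substrates (10 uM D-luciferin, 10 uM ATP) in Tris acetate pH 7.5 buffer; luminescence output.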
# SMN2 splice enh – increases expression of the SMN2 splice variant | AID 1458 | 210,000 compounds, 2.8% hits | Potency, µM (highest dose often 46.1 µM), actives largely listed as activators | HEK293 SMN2-luciferase splicing reporter, luminescence, 30-36 h; further: nearly all actives have a fitted effect of over 55% in size
#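 qHTS luciferase splicing reporter: luminescence rises when SMN2 exon 7 is included in transfected HEK293 cells. Compound exposure lasted 30-36 h at 37C, with 4.5 mM final sodium butyrate as control, followed by a ONE-Glo read.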
# KinaseGlo FLuc – blocks Kinase-Glo luciferase, a counter-screen artifact. Q27757. Kinase-Glo luciferase, ATP luminescence, 8 min. Potency, µM (highest dose often 38.3 µM), hits mostly inhibitors. 200,000 compounds, 0.28% hits. AID 1379; further: nearly all actives have a fitted effect of over 60% in size
#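 Compound is pinned into ATP-containing buffer (10 uM ATP, imidazole pH 7.2, 7 mM MgCl2). Kinase-Glo luciferase reagent is then added. Light output is recorded following an 8-min room-temperature incubation.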
# A number is an active result; 0 = inactive; ? = inconclusive; - = no result shown; [ ] = remark or other dose. Hits are enriched below; roughly 7.3% of the tested compounds scored in any of these assays. The call rests on the fitted dose curve; in most records, active means well fitted curve in the direction sought with a large enough effect; inconclusive means small, poorly fitted or top-dose-only effect, or another doubt; inactive means no such curve, though single readings can be large; an effect the other way counts as inactive or inconclusive.
SMILES,ELG1 genotox,Rab9 promoter act,NPC1 promoter act,FLuc counter,SMN2 splice enh,KinaseGlo FLuc
O=C(Nc1nccs1)c1ccc([N+](=O)[O-])cc1,0,0,?,0,-,-
CCOC(=O)c1sc(NC(=S)NC(=O)c2ccccc2)nc1C,?,0,0,?,?,0
CCOc1ccc2nc(N3CCCC(C(=O)Nc4cc(Cl)c(OC)cc4OC)C3)sc2c1 (stereo unspecified),-,-,-,2.69µM,?,-
O=C(COc1ccccc1)Nc1ccc(Cl)cc1Cl,?,2.2µM,?,6µM,-,0
COc1ccc(C(=O)N/C(=C\c2ccccc2)C(=O)Nc2cccc(C(=O)O)c2)cc1,0,0,0,0,-,-
COc1ccccc1CNC(=O)CSc1nc(=O)[nH]c2c1CCC2,-,-,-,0,-,-
CC(=O)C1=C(O)C(=O)N(c2ccc(Br)cn2)C1c1ccc(F)cc1 (stereo unspecified),?,3.98µM,2.24µM,0,0,0
COc1cc(/C=C/C(=O)OCC(=O)Nc2ccc3c(c2)OCO3)ccc1O,0,-,-,-,-,-
Cc1ccc2nc(N3CCOCC3)c(C=O)cc2c1,?,0,0,21µM,-,-
COc1ccc(NC(=O)c2cc(-c3ccc(F)cc3)no2)cc1OC,-,-,-,0,-,-
COc1cc(CNc2ccc(N3CCOCC3)cc2)cc(Br)c1OC,0,0,0,0,0,0
O=c1c2ccccc2oc2ccc(Oc3ccccc3)cc12,?,1.8µM,2.8µM,4.3µM,-,-
CC(C)NC(=O)c1ccc2c3n(nc2c1)-c1ccccc1CO3,?,?,0.28µM,0.43µM,-,-
COc1ccc(-c2cc(=O)c3ccccc3o2)cc1,20.6µM,2µM,2.51µM,6.01µM,10µM,0
c1ccc([C@H](CCN2CCCC2)c2ccccn2)cc1,-,-,-,-,0[9.22 µM],0[7.66 µM]
O=c1oc(-c2ccc([N+](=O)[O-])cc2)nc2ccc(O)cc12,0,?,0,15µM,0,0
COc1cccc(C2=NOC(C(=O)N3CCOCC3)C2)c1 (stereo unspecified),?,?,3.5µM,19µM,0,0
Cc1cccc(NC(=O)CSc2nnc(-c3cc(C)n(-c4ccccc4)c3C)o2)c1C,0,0,0,17µM,0,0
COc1ccc(C(=O)N/N=C/c2ccc(OC)c(COc3ccc(F)cc3)c2)cc1,0,0,0,0,-,-
Cc1ccc(-c2cc(=O)c3cc(C)ccc3[nH]2)cc1,?,?,?,0.67µM,2.2µM,0
CCN(C(=O)CCS(=O)(=O)c1cc2[nH]c(=O)c(=O)[nH]c2cc1C)c1ccccc1,-,-,-,0,-,-
COc1ccccc1Nc1cc(C(=O)N2CCc3ccccc3C2)c2ccccc2n1,0,0,0,?,0,0
Cc1cc(C2=NNC(=NCCc3ccccc3)SC2)c(C)n1-c1c(C)n(C)n(-c2ccccc2)c1=O,0,0,0,0,-,-
COc1cc2c(cc1NC(=O)c1ccco1)CCCC2,0,?,0,21µM,0,0
CCC(=O)Nc1ccc(C(=O)COC(=O)Cc2ccsc2)cc1,0,0,0,11µM,-,-
SMILES,ELG1 genotox,Rab9 promoter act,NPC1 promoter act,FLuc counter,SMN2 splice enh,KinaseGlo FLuc
O=C(CSc1nc2ccsc2c(=O)n1Cc1ccccc1F)NCc1ccccc1Cl,-,-,-,0,-,-
COC(=O)CC1c2ccccc2C(Cc2ccc(OC)cc2)C(C)N1C(=O)OC (stereo unspecified),-,-,-,-,0[9.22 µM],0[7.66 µM]
Nc1nc(Nc2ccccc2)nc2c1ncn2[C@@H]1O[C@H](CO)[C@H](O)[C@H]1O,-,-,-,-,0,0
Cn1nccc1C(=O)NC(=S)Nc1sc2c(c1C#N)CCCCC2,0,?,?,3.79µM,0,0
Cc1csc(NC(=O)c2cc(C)oc2C)n1,0,?,?,21.3µM,0,?
O=C(CNC(=O)c1ccc(Br)o1)Nc1ccc(N2CCCCCC2)cc1,0,0,0,?,-,-
CCCn1c(C)cc(/C=C(\C#N)C(=O)OCC(=O)NC(=O)NC(C)(C)C)c1C,0,0,0,16.9µM,0,0
COCCN(Cc1nc(-c2ccc(-c3ccccc3)cc2)oc1C)C(C)C,0.92µM,?,0,9.5µM,-,-
O=C(Nc1cccc(NC(=O)c2ccco2)c1)c1ccc2c(c1)OCO2,0,0,0,15.1µM,0,0
NC(=O)c1c(NC(=O)c2ccco2)sc2c1CCC2,11µM,2µM,3.5µM,9.5µM,13µM,0
COc1ccc(NC(=O)CCCC(=O)c2ccccc2)cc1OC,0,0,0,0,-,-
COc1cccc(/C=C/c2nc(C#N)c(N3CCCCC3)o2)c1,-,-,-,0,0,-
COc1ccc(/C=N/NC(=O)c2ccoc2C)cc1OC,?,?,?,?,13µM,0
OCC1OC(n2cnc3c(Cl)ncnc32)C(O)C1O (stereo unspecified),-,-,-,-,0,0
COc1cccc(CNC(=O)Cn2cc3c(n2)-c2c(oc(C(=O)N4CCOCC4)c2C)CC3)c1,-,-,-,0,-,-
COc1ccc(CNC(=O)Cn2c(SCC(=O)Nc3ccc(OC)cc3)nc3ccccc32)cc1,-,-,-,0,-,-
COc1ccc(C(=O)Nc2ccccc2C(=O)N/N=C/c2cccc3ccccc23)cc1,0,?,?,0.085µM,0,5µM
CCOC(=O)c1c(O)c2ccccc2oc1=O,0,0,0,?,-,-
O=C(NC1CC(=O)N(c2ccc(F)cc2)C1)C(c1ccccc1)c1ccccc1 (stereo unspecified),-,-,-,0,-,-
O=c1c(-c2ccc(Cl)cc2)c(C(F)(F)F)oc2c(CN3CCCCC3)c(O)ccc12,-,-,-,0,0,-
Cc1ccc(S(=O)(=O)O[C@H]2CC(C(C)(C)C)CC[C@@H]2c2ccccc2)cc1 (stereo partly specified),-,-,-,-,0[9.22 µM],0[7.66 µM]
COC(=O)c1c(-c2ccccc2)csc1N1C(=O)Nc2ccccc2N1O,?,2.8µM,?,4.8µM,?,0
CCCCNC(=O)C1=CC(c2ccc3c(c2)OCO3)=NS(=O)(=O)N1C,-,-,-,0,-,-
O=C(/C=C/c1ccccc1)c1ccccc1,?,0,0,2.4µM,0,0
Cc1ccc(NC(=O)CSc2nnc(NC(=O)c3ccco3)s2)cc1,0,0,0,21µM,0,0
SMILES,ELG1 genotox,Rab9 promoter act,NPC1 promoter act,FLuc counter,SMN2 splice enh,KinaseGlo FLuc
O=C(CSc1ncccc1C(=O)O)Nc1ccc2c(c1)OCCO2,0,0,0,10.7µM,-,-
CCOc1ccccc1NC(=O)CC(c1ccc(F)cc1)N1Cc2ccccc2C1=O (stereo unspecified),-,-,-,0,-,-
COc1cccc(/C=N/NC(=S)Nc2cccc(S(=O)(=O)N(C)C)c2)c1,0,0,0,?,-,-
O=C(CSc1nnc(-c2ccc(C(F)(F)F)cn2)o1)Nc1cccc(Cl)c1,?,?,3.2µM,-,-,-
C/C(=N\NS(=O)(=O)c1ccc(C)c([N+](=O)[O-])c1)c1ccc2c(c1)OCO2,0,0,0,10.7µM,-,-
CC(=O)c1sc(NC(=O)c2ccccc2F)nc1-c1ccccc1,0,1.8µM,2.2µM,12µM,11µM,0
CC(C)C(=O)Nc1ccc(NC(=O)c2cccc(F)c2)cn1,?,2.8µM,0,?,0,0
O=C(Nc1ccc(Cl)cc1F)c1cc(S(=O)(=O)NC2CCCCCC2)ccc1F,-,-,-,0,-,-
COc1cc(C2OC(=O)c3c2ccc(OC)c3OC)ccc1O (stereo unspecified),-,0,0,0,-,-
c1ccc(Oc2nc(NC3CCCCC3)c3[nH]cnc3n2)cc1,-,-,-,-,-,0
COc1cccc(/C=N/Nc2nc(N3CCCC3)nc(N3CCCC3)n2)c1O,0,0,0,?,0,0

# High-throughput results as filed in PubChem BioAssay.
